Results reported in the supplement of paper PMC12494721.
Where a name gives a salt, the structure may show the parent alone.

Columns and labels:
Conditions in all cases: incubation time: 27 h, anaerobic, 37 °C;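 for the amine columns active = adjusted P below 0.05 in both replicates with a change the same way and a mean fold change under 0.8 or over 1.25; inactive = the rest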
[1] = system: Clostridium sporogenes DSM 1664; assay: growth (OD595) fold change vs plate DMSO controls (fold change (ratio)); higher = more growth
How it was run: (§1)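 Growth is the fold change relative to the median of plate DMSO controls. Readings came from anaerobic mGAM cultures in 96-well plates grown for 27 h at 37 °C and read at 595 nm. They were blank-subtracted, corrected for compound background with 20 µM compound solutions in water, and converted to OD with a calibration factor of 5. Values are means of 2 biological replicates, and fold changes above 1.5 were set to NA.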

Escherichia coli IAI1 [2] = assay: as above
How it was run: as §1

[3] = system: Klebsiella aerogenes DSM 30053; assay: as above
How it was run: as §1

[4] = system: Ruminococcus gnavus DSM 108212; assay: as above
How it was run: as §1

[5] = system: Klebsiella aerogenes DSM 30053; assay: fold change of Histamine concentration vs plate DMSO controls (fold change (ratio)); higher = more amine produced, active = hit call of the paper (significant change in both replicates, either direction)
How it was run: (§2)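 Anaerobic mGAM cultures of four gut bacterial strains were grown at 37 °C for 27 h in 80 µL wells, starting at OD 0.1 before 1:1 dilution. Compounds were at 20 µM final (sweeteners 50 µM). Whole cultures were extracted with cold acetonitrile/methanol containing 0.1% formic acid and centrifuged. Amines were quantified by LC–triple-quadrupole MS (dynamic MRM) against external calibration curves and drift-corrected within batch. Each value is the fold change versus plate DMSO controls, averaged over 2 biological replicates.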

[6] = system: Clostridium sporogenes DSM 1664; assay: fold change of Tryptamine concentration vs plate DMSO controls (fold change (ratio)); higher = more amine produced, active = hit call of the paper (significant change in both replicates, either direction)
How it was run: as §2

[7] = system: Ruminococcus gnavus DSM 108212; assay: as above
How it was run: as §2

Escherichia coli IAI1 [8] = assay: fold change of Putrescine concentration vs plate DMSO controls (fold change (ratio)); higher = more amine produced, active = hit call of the paper (significant change in both replicates, either direction)
How it was run: as §2

[9] = system: Klebsiella aerogenes DSM 30053; assay: as above
How it was run: as §2

Escherichia coli IAI1 [10] = assay: fold change of Cadaverine concentration vs plate DMSO controls (fold change (ratio)); higher = more amine produced, active = hit call of the paper (significant change in both replicates, either direction)
How it was run: as §2

[11] = system: Klebsiella aerogenes DSM 30053; assay: as above
How it was run: as §2

[12] = system: Ruminococcus gnavus DSM 108212; assay: fold change of 2-Phenylethylamine concentration vs plate DMSO controls (fold change (ratio)); higher = more amine produced, active = hit call of the paper (significant change in both replicates, either direction)
How it was run: as §2

Row | SMILES | growth [1] | growth (Escherichia coli IAI1 [2]) | growth [3] | growth [4] | fold change of Histamine concentration [5] | fold change of Tryptamine concentration [6] | fold change of Tryptamine concentration [7] | fold change of Putrescine concentration (Escherichia coli IAI1 [8]) | fold change of Putrescine concentration [9] | fold change of Cadaverine concentration (Escherichia coli IAI1 [10]) | fold change of Cadaverine concentration [11] | fold change of 2-Phenylethylamine concentration [12]
1 | C[C@H](CCc1ccccc1)NC[C@H](O)c1ccc(O)c(C(N)=O)c1 [Dilevalol] (20 µM) | 1.02 | 0.978 | 1.11 | 1.1 | 0.929 (inactive) | 1.04 (inactive) | 0.98 (inactive) | 1.02 (inactive) | 1.01 (inactive) | 0.974 (inactive) | 1.01 (inactive) | 1.01 (inactive)
2 | O=C1c2ccccc2C(=O)C1c1ccccc1 [Phenindione] (20 µM) | 1.17 | 0.963 | 0.969 | 1.07 | 1.08 (inactive) | 1 (inactive) | 1.01 (inactive) | 0.958 (inactive) | 1 (inactive) | 0.984 (inactive) | 0.976 (inactive) | 0.977 (inactive)
3 | CC(=O)N(CC(C)C(=O)O)c1c(I)cc(I)c(N)c1I (stereo not drawn) [Iocetamic acid] (20 µM) | 0.863 | 1.01 | 0.986 | 0.975 | 1.04 (inactive) | 1.05 (inactive) | 0.971 (inactive) | 1.09 (inactive) | 1 (inactive) | 0.988 (inactive) | 0.987 (inactive) | 0.924 (inactive)
4 | N#Cc1ccc(Oc2ccc3c(c2)COB3O)cc1 [Crisaborole] (20 µM) | 1.06 | 0.983 | 1.02 | 1.12 | 0.998 (inactive) | 0.95 (inactive) | 0.688 (active) | 1.03 (inactive) | 0.987 (inactive) | 1 (inactive) | 0.994 (inactive) | 0.799 (inactive)
5 | C[C@@H](O)[C@H]1C(=O)N2C(C(=O)O)=C(S[C@@H]3CN[C@H](C(=O)N(C)C)C3)[C@H](C)[C@H]12 [Meropenem] (20 µM) | 0 | 0.0127 | 0.316 | 0 | 0.214 (active) | 0.0316 (active) | 0.0446 (active) | 0.278 (active) | 0.605 (active) | 0.971 (inactive) | 1.11 (inactive) | 0.0459 (active)
6 | CCN(CC)CCCC(C)Nc1ccnc2cc(Cl)ccc12 (stereo not drawn) [Chloroquine diphosphate] (20 µM) | 1.07 | 0.965 | 0.996 | 0.941 | 1.04 (inactive) | 1.1 (inactive) | 1.03 (inactive) | 0.939 (inactive) | 1.02 (inactive) | 0.962 (inactive) | 0.985 (inactive) | 1.02 (inactive)
7 | CCN1/C(=C/C=C/C=C/c2sc3ccccc3[n+]2CC)Sc2ccccc21 [Dithiazanine iodide] (20 µM) | 0.625 | 0.879 | 0.837 | 1.24 | 0.924 (inactive) | 0.849 (inactive) | 0.749 (active) | 1.05 (inactive) | 1.01 (inactive) | 1.07 (inactive) | 0.995 (inactive) | 0.699 (active)
8 | c1ccc(CC2=NCCN2)cc1 [Tolazoline hydrochloride] (20 µM) | 1.05 | 1 | 0.977 | 0.841 | 1.07 (inactive) | 0.962 (inactive) | 0.996 (inactive) | 0.996 (inactive) | 1.02 (inactive) | 1.06 (inactive) | 0.99 (inactive) | 1 (inactive)
9 | CC(=O)OC[C@H]1O[C@@H](n2ncc(=O)[nH]c2=O)[C@H](OC(C)=O)[C@@H]1OC(C)=O [Azaribine] (20 µM) | 1.22 | 1.01 | 1 | 1.18 | 0.978 (inactive) | 0.997 (inactive) | 0.988 (inactive) | 1.05 (inactive) | 1.04 (inactive) | 0.944 (inactive) | 1.02 (inactive) | 0.96 (inactive)
10 | CC1(C)S[C@@H]2[C@H](NC(=O)C(C(=O)O)c3ccccc3)C(=O)N2[C@H]1C(=O)O (stereo partly drawn) [Carbenicillin disodium salt] (20 µM) | 0 | 1.19 | 1.05 | 0.00334 | 1.02 (inactive) | 0.0162 (active) | 0.0824 (active) | 0.927 (inactive) | 0.986 (inactive) | 1.79 (active) | 1.05 (inactive) | 0.0579 (active)
11 | NCC[C@H](O)C(=O)N[C@@H]1C[C@H](N)[C@@H](O[C@H]2O[C@H](CN)[C@@H](O)[C@H](O)[C@H]2O)[C@H](O)[C@H]1O[C@H]1O[C@H](CO)[C@@H](O)[C@H](N)[C@H]1O [Amikacin hydrate] (20 µM) | 0.793 | 0.983 | 0.78 | 0.735 | 0.601 (active) | 0.812 (inactive) | 0.911 (inactive) | 1 (inactive) | 0.992 (inactive) | 0.922 (inactive) | 0.982 (inactive) | 0.972 (inactive)
12 | Cc1c(NC(C)C)c(=O)n(-c2ccccc2)n1C [Isopyrin hydrochloride] (20 µM) | 1.12 | 1.02 | 1.02 | 1 | 0.951 (inactive) | 1.03 (inactive) | 1.2 (inactive) | 1.14 (inactive) | 0.943 (inactive) | 1.02 (inactive) | 1 (inactive) | 1.32 (inactive)
13 | C#CCN[C@@H]1CCc2ccccc21 [Rasagiline] (20 µM) | 0.963 | 0.959 | 0.993 | 0.87 | 1.02 (inactive) | 1.03 (inactive) | 1.02 (inactive) | 0.965 (inactive) | 0.981 (inactive) | 1.02 (inactive) | 0.974 (inactive) | 1.03 (inactive)
14 | C[N+]1(C)CCC(OC(=O)C(O)(c2ccccc2)C2CCCC2)C1 (stereo not drawn) [Glycopyrrolate bromide] (20 µM) | 0.836 | 1.03 | 1.01 | 0.959 | 1 (inactive) | 1.01 (inactive) | 0.994 (inactive) | 1.08 (inactive) | 1 (inactive) | 1.01 (inactive) | 1.01 (inactive) | 1.02 (inactive)
15 | CCN(CC)C(=O)N1CCN(C)CC1 [Diethylcarbamazine citrate] (20 µM) | 1.12 | 0.975 | 1.04 | 0.977 | 0.954 (inactive) | 1.03 (inactive) | 0.976 (inactive) | 0.988 (inactive) | 0.985 (inactive) | 1.02 (inactive) | 1 (inactive) | 0.905 (inactive)
16 | Nc1ccc(C(=O)NCC(=O)O)cc1 [Aminohippuric acid] (20 µM) | 0.256 | 0.163 | 0 | 0.295 | 0.944 (inactive) | 0.982 (inactive) | 1.03 (inactive) | 1.04 (inactive) | 1.01 (inactive) | 0.988 (inactive) | 1.01 (inactive) | 1.03 (inactive)
17 | c1cc2ccc3ccc4ccc5cccc6c(c1)c2c3c4c56 [Benzo-[g,h,i]perylene] (20 µM) | 0.921 | 1.01 | 1.06 | 1.05 | 1.04 (inactive) | 1.02 (inactive) | 0.905 (inactive) | 1.04 (inactive) | 1.01 (inactive) | 1 (inactive) | 0.976 (inactive) | 0.88 (inactive)
18 | CCN(CC)Cc1cc(Nc2ccnc3cc(Cl)ccc23)ccc1O [Amodiaquine dihydrochloride dihydrate] (20 µM) | 0.973 | 0.964 | 0.915 | 1.02 | 1.03 (inactive) | 1.01 (inactive) | 1.01 (inactive) | 0.928 (inactive) | 1.01 (inactive) | 0.967 (inactive) | 0.978 (inactive) | 1.03 (inactive)
19 | O=S(=O)(O)CCS [Coenzyme M] (20 µM) | 0.917 | 1.06 | 1 | 1.01 | 1.12 (inactive) | 1.02 (inactive) | 0.951 (inactive) | 1.03 (inactive) | 1.01 (inactive) | 0.979 (inactive) | 0.986 (inactive) | 0.902 (inactive)
20 | CCOCCn1c(N2CCCN(C)CC2)nc2ccccc21 [Emedastine difumarate] (20 µM) | 1.08 | 1.02 | 1.03 | 0.971 | 0.993 (inactive) | 0.994 (inactive) | 1.02 (inactive) | 0.991 (inactive) | 1.01 (inactive) | 1 (inactive) | 0.999 (inactive) | 1.05 (inactive)
21 | COc1ccc2c(c1)N(C[C@H](C)CN(C)C)c1ccccc1S2 [Methotrimeprazine maleate salt] (20 µM) | 1.03 | 1.12 | 1 | 1.05 | 1.01 (inactive) | 1.07 (inactive) | 1.02 (inactive) | 1.19 (inactive) | 1.01 (inactive) | 0.995 (inactive) | 1.02 (inactive) | 1.11 (inactive)
22 | CCN(CC)C(=O)C1(c2ccccc2)CC1CN (stereo not drawn) [Milnacipran hydrochloride] (20 µM) | 1 | 1.02 | 1.03 | 1.16 | 0.968 (inactive) | 1.11 (inactive) | 1.09 (inactive) | 0.94 (inactive) | 0.958 (inactive) | 0.895 (inactive) | 1.04 (inactive) | 1.12 (inactive)
23 | CN(C)CCN1C(=O)c2ccccc2N(C)c2ccccc21 [Dibenzepine hydrochloride] (20 µM) | 1.02 | 0.993 | 0.972 | 0.677 | 1.06 (inactive) | 0.993 (inactive) | 1.03 (inactive) | 1.01 (inactive) | 1.01 (inactive) | 1.02 (inactive) | 0.985 (inactive) | 1.06 (inactive)
24 | CCCCC(=O)O[C@H]1CC[C@H]2[C@@H]3CCc4cc(O)ccc4[C@H]3CC[C@]12C [Estradiol Valerate] (20 µM) | 0.581 | 0.995 | 0.996 | 1.05 | 0.898 (inactive) | 0.24 (active) | 1 (inactive) | 0.88 (inactive) | 0.925 (inactive) | 0.926 (inactive) | 1.05 (inactive) | 0.953 (inactive)
